This passage reports AC50 and outcome results from PubChem BioAssay (EPA / NIEHS).

The nature of test [1]: TOX21_p53_BLA_p2_viability: Viability Assessment in the Tox21 HCT-116 p53 Agonism Beta-lactamase Assay, Phase 2 (AID 2283591).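 Note: compound exposure lasted 16 h at 37 °C; actives lower the ATP signal meaning cytotoxicity.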 In short, it runs like this: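 HCT116 p53-bla cells, 4000/well, dosed after 5 h plating (217-fold dilution of DMSO stocks) and incubated 16 h at 37C. Viability taken as cellular ATP by CellTiter-Glo luminescence after 30 min RT; signal loss marks cytotoxicity.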

Test [2] has as its target Cellular tumor antigen p53 (Homo sapiens) (UniProt P04637). Nature of the test: TOX21_p53_BLA_p2_ratio: Tox21 HCT-116 p53 Agonism Beta-lactamase Assay, Ratio, Phase 2 (AID 2283592). The method, boiled down: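 Plated HCT116 p53-bla cells (4000/well) received compound after 5 h, then 16 h at 37C/5% CO2. CCF4-AM added, 2 h RT. Ratio of 460 to 530 nm emission taken as the p53 reporter signal.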

The nature of test [3]: TOX21_p53_BLA_p3_viability: Viability Assessment in the Tox21 HCT-116 p53 Agonism Beta-lactamase Assay, Phase 3 (AID 2283593).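 Note: cells exposed to compound for 16 h before reading.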 The method, boiled down:
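HCT116 cells, 4000/well, dosed 5 h after plating by pin transfer (217-fold dilution from DMSO stock) and incubated 16 h at 37C, 5% CO2. Viability read as ATP luminescence with CellTiter-Glo after 30 min at room temperature.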

Test [4] addresses Cellular tumor antigen p53 (Homo sapiens) (UniProt P04637). Nature of the test: TOX21_p53_BLA_p3_ratio: Tox21 HCT-116 p53 Agonism Beta-lactamase Assay, Ratio, Phase 3 (AID 2283596). In short, it runs like this:
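Cells were seeded at 4000/well, rested 5 h at 37C, then dosed with DMSO compound solutions (217-fold dilution) for 16 h. CCF4-AM substrate was loaded for 2 h at room temperature, and the 460/530 nm emission ratio was fitted for gain of signal versus DMSO.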

The nature of test [5]: TOX21_p53_BLA_p4_viability: Viability Assessment in the Tox21 HCT-116 p53 Agonism Beta-lactamase Assay, Phase 4 (AID 2283597).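 Note: hits lower the luminescence signal meaning cytotoxicity.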 The method, boiled down:
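Readout: ATP luminescence (CellTiter-Glo), measured 30 min after reagent addition at RT. The reagent followed a 2 h CCF4-AM incubation, and the cells had been exposed to compound for 16 h at 37C.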

Test [6] addresses Cellular tumor antigen p53 (Homo sapiens) (UniProt P04637). As to the kind of experiment: TOX21_p53_BLA_p5_ratio: Tox21 HCT-116 p53 Agonism Beta-lactamase Assay, Ratio, Phase 5 (AID 2283599). In short, it runs like this:
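HCT-116 p53-bla cells (4000/well) plated 5 h, dosed with compound (217-fold DMSO dilution) for 16 h at 37 C; CCF4-AM substrate 2 h at room temperature. Activity is the 460/530 nm emission ratio (405 nm excitation), fitted in gain-of-signal direction versus DMSO.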

A short description of test [7]: TOX21_p53_BLA_p5_viability: Viability Assessment in the Tox21 HCT-116 p53 Agonism Beta-lactamase Assay, Phase 5 (AID 2283600). In short, it runs like this:
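Workflow: seed 4000 cells per well, wait 5 h, add compounds (DMSO, 217-fold dilution), incubate 16 h, load CCF4-AM 2 h, add CellTiter-Glo, read luminescence after 30 min.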

Test [8] has as its target Cellular tumor antigen p53 (Homo sapiens) (UniProt P04637). As to the kind of experiment: TOX21_p53_BLA_p4_ratio: Tox21 HCT-116 p53 Agonism Beta-lactamase Assay, Ratio, Phase 4 (AID 2283601). The method, boiled down: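 HCT-116 p53 beta-lactamase reporter cells (4000/well) preincubated 5 h, then compound (217-fold dilution of DMSO stock) for 16 h at 37C. CCF4-AM substrate added 2 h at room temperature; 460/530 nm emission ratio fitted upward versus DMSO.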

SMILES strings stand for the structures. Inconclusive results are not listed. The source made the active and inactive calls. Rule for the calls: active = hit-call score of the fitted dose curve at least 0.9, where 1 is the maximum; inconclusive = response in the unintended direction; inactive = score below 0.9.

Cellular tumor antigen p53 (Homo sapiens), sequence (P04637 whole entry, looked up): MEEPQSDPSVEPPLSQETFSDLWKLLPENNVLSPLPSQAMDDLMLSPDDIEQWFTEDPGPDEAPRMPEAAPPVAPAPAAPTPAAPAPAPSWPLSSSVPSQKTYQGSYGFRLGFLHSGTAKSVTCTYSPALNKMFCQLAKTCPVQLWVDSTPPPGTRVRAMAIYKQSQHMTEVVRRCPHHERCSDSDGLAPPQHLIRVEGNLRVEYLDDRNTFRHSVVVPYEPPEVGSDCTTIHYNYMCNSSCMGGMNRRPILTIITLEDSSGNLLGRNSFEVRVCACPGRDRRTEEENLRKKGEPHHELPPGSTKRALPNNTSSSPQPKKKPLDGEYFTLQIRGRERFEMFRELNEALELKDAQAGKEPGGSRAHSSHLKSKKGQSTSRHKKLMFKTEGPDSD

What is called AC50 is the midpoint of the concentration-response curve, whichever way the signal moves. In the case of `CCCCCCOc1ccc(C(=N)N(CCCC)CCCC)c2ccccc12`, the half-maximal activity concentration (AC50) in test [1] was 23 µM (active); in test [2] it was 32.7 µM (active); in test [3] it was 23 µM (active); in test [4] it was 36.4 µM (active); in test [5], 10.1 µM (active); in test [6] it was 29.5 µM (active). The AC50 is 23 µM (active) in test [7] and 19.9 µM (active) in test [8].

In the case of `NC(=O)NS(=O)(=O)c1ccc(N)cc1`, the call in test [1], in test [2], in test [3], in test [4], in test [5] and in test [6] was inactive. For the same compound, the call in test [7] and in test [8] was inactive.

Consider `CCC(C)n1ncn(-c2ccc(N3CCN(c4ccc(OC[C@H]5CO[C@](Cn6cncn6)(c6ccc(Cl)cc6Cl)O5)cc4)CC3)cc2)c1=O` (some centres not stated), for which the result in test [1], in test [2], in test [3], in test [4], in test [5] and in test [6] was inactive. In addition, the compound was classed as inactive in test [7] and in test [8].

As to `CN1[C@@H]2CC[C@H]1CC(OC(=O)C(O)c1ccccc1)C2` (some centres not stated), the compound was called inactive in test [1], in test [2], in test [3], in test [4], in test [5] and in test [6]. The compound was classed as inactive in test [7] and in test [8].

On to `CCOc1ccc2nc3cc(N)ccc3c(N)c2c1`, for which the result in test [1], in test [3], in test [5] and in test [7] was inactive. In addition, the AC50 was 30.3 µM (active) in test [2], 36.4 µM (active) in test [4], 43.5 µM (active) in test [6] and 32.4 µM (active) in test [8].

`C/C=C1\NC(=O)[C@H]2CSSCC/C=C/[C@H](CC(=O)N[C@H](C(C)C)C(=O)N2)OC(=O)C(C(C)C)NC1=O` (some centres not stated): the concentration at half-maximal activity (AC50) in test [1] is 1.46 µM (active); in test [2] it was 0.00463 µM (active); in test [3], 1.87 µM (active); in test [4] it was 4.57 µM (active); in test [5], 0.735 µM (active); in test [6] it was 11.4 µM (active). Moreover, the concentration at half-maximal activity (AC50) in test [7] was 2.56 µM (active); in test [8], 7.21 µM (active).

With `OCCN1CCN(CCCN2c3ccccc3Sc3ccc(Cl)cc32)CC1`, the result in test [1], in test [2], in test [3], in test [4], in test [6] and in test [7] was inactive. The outcome in test [8] was inactive. For the same compound, in test [5], the AC50 was 15.8 µM (active).

For the compound `CCCCc1oc2ccc(NS(C)(=O)=O)cc2c1C(=O)c1ccc(OCCCN(CCCC)CCCC)cc1`, the AC50 is 34.7 µM (active) in test [1]; 34.6 µM (active) in test [3]; 43.7 µM (active) in test [4]; 23.7 µM (active) in test [5]; 43.1 µM (active) in test [8]. Besides, the outcome in test [2], in test [6] and in test [7] was inactive.

Take `CCO[Si](CCCCl)(OCC)OCC`: the result in test [1], in test [3], in test [5], in test [6], in test [7] and in test [8] was inactive. Moreover, the results for the AC50 in test [2] and in test [4] were 87.7 µM (active) and 86.2 µM (active), respectively.

Take `CCOC(=O)COc1ccc2c(=O)cc(-c3ccccc3)oc2c1`: the compound was classed as inactive in test [1], in test [2], in test [3], in test [4], in test [5] and in test [6]. Moreover, the compound was called inactive in test [7] and in test [8].

On to `NC(=O)Nc1ccc(Cl)c(Cl)c1`, for which the compound was called inactive in test [1], in test [2], in test [3], in test [4], in test [5] and in test [6]. Moreover, the compound was called inactive in test [7] and in test [8].

Take `CCOC(=O)Oc1c(OC)cc(C(=O)O[C@@H]2C[C@@H]3CN4CCc5c([nH]c6cc(OC)ccc56)[C@H]4C[C@@H]3[C@H](C(=O)OC)[C@H]2OC)cc1OC`: the outcome in test [1], in test [2], in test [3], in test [4], in test [5] and in test [6] was inactive. In addition, the call in test [7] and in test [8] was inactive.

As for `CCC(C)[C@H]1O[C@]2(C=C[C@@H]1C)C[C@@H]1C[C@@H](C/C=C(\C)[C@@H](O[C@H]3C[C@H](OC)[C@@H](O[C@H]4C[C@H](OC)[C@H](NC(C)=O)[C@H](C)O4)[C@H](C)O3)[C@@H](C)/C=C/C=C3\CO[C@@H]4[C@H](O)C(C)=C[C@@H](C(=O)O1)[C@]34O)O2` (some centres not stated), the AC50 in test [1] was 13 µM (active); in test [2] it was 15 µM (active); in test [3], 23 µM (active); in test [4] it was 34.5 µM (active); in test [5], 9.38 µM (active); in test [6], 22.3 µM (active). Also, the concentration at half-maximal activity (AC50) in test [7] is 15.8 µM (active); in test [8] it was 12 µM (active).

As for `O=C(O)c1cc(Cl)cc(Cl)c1`, the outcome in test [1], in test [2], in test [3], in test [4], in test [5] and in test [6] was inactive. Moreover, the outcome in test [7] and in test [8] was inactive.

`CCN(CC)C(=O)/C(C#N)=C/c1cc(O)c(O)c([N+](=O)[O-])c1`: the compound was classed as inactive in test [1], in test [3], in test [4], in test [5], in test [6] and in test [7]. Further, in test [8], the outcome was inactive. In addition, the AC50 in test [2] was 33.7 µM (active).

For the compound `CC[C@H]1OC(=O)[C@H](C)C(=O)[C@H](C)[C@@H](O[C@@H]2O[C@H](C)C[C@H](N(C)C)[C@H]2O)[C@](C)(OC)C[C@@H](C)C(=O)[C@H](C)[C@H]2N(CCCCn3cnc(-c4cccnc4)c3)C(=O)O[C@]12C`, the compound was called inactive in test [1], in test [2], in test [3], in test [4], in test [5] and in test [6]. In addition, the compound was classed as inactive in test [7] and in test [8].

Regarding `O=C1c2c(O)cccc2[C@H]([C@@H]2O[C@H](CO)[C@@H](O)[C@H](O)[C@H]2O)c2cc(CO)cc(O)c21`, the compound was called inactive in test [1], in test [2], in test [3], in test [4], in test [5] and in test [6]. For the same compound, the result in test [7] and in test [8] was inactive.

Take `Brc1ccccc1-c1ccccc1`: the outcome in test [1], in test [2], in test [3], in test [4], in test [5] and in test [6] was inactive. The outcome in test [7] and in test [8] was inactive.

Turning to `C=CCNC1=C2C[C@@H](C)C[C@H](OC)[C@H](O)[C@@H](C)/C=C(\C)[C@H](OC(N)=O)[C@@H](OC)/C=C\C=C(/C)C(=O)NC(=CC1=O)C2=O`, the outcome in test [1], in test [3], in test [5] and in test [7] was inactive. For the same compound, the AC50 is 0.189 µM (active) in test [2], 0.19 µM (active) in test [4], 0.183 µM (active) in test [6] and 0.147 µM (active) in test [8].
